Assay results: PMC11006913
Positions count from the first letter of the chain named.

Assays:
Test in all cases: PBM; 200 nM protein, PBS
Details in all cases: dsDNA, one strand shown
VENTX [1] = target: T1, VENTX (Homo sapiens, UniProt O95231 78-163, R121Q)
T1 sequence: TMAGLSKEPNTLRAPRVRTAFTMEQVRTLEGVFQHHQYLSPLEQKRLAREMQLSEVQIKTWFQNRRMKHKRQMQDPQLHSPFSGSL

ALX4 = ALX4 (Homo sapiens, UniProt Q9H161 200-286)
PRRX1 [2] = target: PRRX1 (Homo sapiens, UniProt P54821 80-166, F113S)
VENTX [3] = target: T2, VENTX (Homo sapiens, UniProt O95231 78-163, Y115F)
T2 sequence: T1 sequence with Y38F, Q44R

HOXB6 = HOXB6 (Homo sapiens, UniProt P17509 132-218, K202E)
Sequence of HOXB6 (P17509 132-218 K202E): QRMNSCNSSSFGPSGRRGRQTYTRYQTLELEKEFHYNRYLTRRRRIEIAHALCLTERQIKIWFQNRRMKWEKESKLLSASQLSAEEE

HOXA2 [4] = target: HOXA2 (Homo sapiens, UniProt O43364 129-215, R185T)
Sequence of HOXA2 (Homo sapiens, UniProt O43364 129-215, R185T) (O43364 129-215 R185T): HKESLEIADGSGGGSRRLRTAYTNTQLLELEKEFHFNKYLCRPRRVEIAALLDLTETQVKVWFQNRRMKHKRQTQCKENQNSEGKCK

HOXA4 [5] = target: HOXA4 (Homo sapiens, UniProt Q00056 201-287, R217L)
Sequence of HOXA4 (Homo sapiens, UniProt Q00056 201-287, R217L) (Q00056 201-287 R217L): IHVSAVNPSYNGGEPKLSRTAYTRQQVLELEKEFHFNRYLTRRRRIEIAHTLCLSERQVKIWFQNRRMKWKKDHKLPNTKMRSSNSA

MSX2 [6] = target: MSX2 (Homo sapiens, UniProt P35548 130-214)
Sequence of MSX2 (Homo sapiens, UniProt P35548 130-214) (P35548 130-214): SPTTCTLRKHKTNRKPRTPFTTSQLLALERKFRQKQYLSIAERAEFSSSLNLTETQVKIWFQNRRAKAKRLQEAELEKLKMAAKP

MSX2 [7] = target: MSX2 (Homo sapiens, UniProt P35548 130-214, F161Y)
Sequence of MSX2 (Homo sapiens, UniProt P35548 130-214, F161Y) (P35548 130-214 F161Y): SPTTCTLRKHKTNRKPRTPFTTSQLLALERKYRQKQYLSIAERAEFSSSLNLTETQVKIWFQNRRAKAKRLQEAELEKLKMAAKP

VAX1 [8] = target: VAX1 (Homo sapiens, UniProt Q5SQQ9 86-172, T142I)
Sequence of VAX1 (Homo sapiens, UniProt Q5SQQ9 86-172, T142I) (Q5SQQ9 86-172 T142I): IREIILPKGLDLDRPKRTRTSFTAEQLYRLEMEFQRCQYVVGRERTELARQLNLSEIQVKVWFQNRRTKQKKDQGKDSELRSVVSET

HOXA4 [9] = target: HOXA4 (Homo sapiens, UniProt Q00056 201-287, W262F)
Sequence of HOXA4 (Homo sapiens, UniProt Q00056 201-287, W262F) (Q00056 201-287 W262F): as the sequence (Q00056 201-287 R217L) above, with L17R, W62F counted along it

PRRX1 [10] = target: PRRX1 (Homo sapiens, UniProt P54821 80-166)
Sequence of PRRX1 (Homo sapiens, UniProt P54821 80-166) (P54821 80-166): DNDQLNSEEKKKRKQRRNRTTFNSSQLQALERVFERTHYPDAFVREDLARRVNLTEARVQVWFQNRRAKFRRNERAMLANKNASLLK

VAX1 [11] = target: VAX1 (Homo sapiens, UniProt Q5SQQ9 86-172, K157R)
Sequence of VAX1 (Homo sapiens, UniProt Q5SQQ9 86-172, K157R) (Q5SQQ9 86-172 K157R): as the sequence (Q5SQQ9 86-172 T142I) above, with I57T, K72R counted along it

HOXB4 [12] = target: HOXB4 (Homo sapiens, UniProt P17483 148-234)
Sequence of HOXB4 (Homo sapiens, UniProt P17483 148-234) (P17483 148-234): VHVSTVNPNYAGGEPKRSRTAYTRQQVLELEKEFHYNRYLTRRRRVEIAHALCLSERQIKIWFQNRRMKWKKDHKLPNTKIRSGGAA

HOXB4 [13] = target: HOXB4 (Homo sapiens, UniProt P17483 148-234, V174I)
Sequence of HOXB4 (Homo sapiens, UniProt P17483 148-234, V174I) (P17483 148-234 V174I): as the sequence (P17483 148-234) above, with V27I counted along it

HOXA2 [14] = target: HOXA2 (Homo sapiens, UniProt O43364 129-215, R185K)
Sequence of HOXA2 (Homo sapiens, UniProt O43364 129-215, R185K) (O43364 129-215 R185K): as the sequence (O43364 129-215 R185T) above, with T57K counted along it

PAX4 [15] = target: T3, PAX4 (Homo sapiens, UniProt O43316 9-242, R200Q)
T3 sequence: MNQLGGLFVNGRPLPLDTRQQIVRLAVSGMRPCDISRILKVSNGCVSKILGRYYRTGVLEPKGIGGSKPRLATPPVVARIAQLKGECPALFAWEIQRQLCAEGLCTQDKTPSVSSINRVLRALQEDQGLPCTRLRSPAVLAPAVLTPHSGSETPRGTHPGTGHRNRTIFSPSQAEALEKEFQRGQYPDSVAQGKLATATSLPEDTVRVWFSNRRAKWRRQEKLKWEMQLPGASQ

PAX4 [16] = target: T4, PAX4 (Homo sapiens, UniProt O43316 9-242, R200K)
T4 sequence: T3 sequence with Q192K

PAX4 [17] = target: T5, PAX4 (Homo sapiens, UniProt O43316 9-242, F177V)
T5 sequence: T3 sequence with F169V, Q192R

PAX4 [18] = target: T6, PAX4 (Homo sapiens, UniProt O43316 9-242, F177Y)
T6 sequence: T3 sequence with F169Y, Q192R

Sequence of PRRX1 (Homo sapiens, UniProt P54821 80-166, F113S) (P54821 80-166 F113S): as the sequence (P54821 80-166) above, with F34S counted along it
Sequence of ALX4 (Q9H161 200-286): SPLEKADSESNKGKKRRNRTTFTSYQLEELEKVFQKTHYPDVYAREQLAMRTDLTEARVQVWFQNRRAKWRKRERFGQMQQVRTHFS

| Sequence | binding signal (VENTX [1]) | binding signal (ALX4) | binding signal (PRRX1 [2]) | binding signal (VENTX [3]) | binding signal (HOXB6) | binding signal (HOXA2 [4]) | binding signal (HOXA4 [5]) | binding signal (MSX2 [6]) | binding signal (MSX2 [7]) | binding signal (VAX1 [8]) | binding signal (HOXA4 [9]) | binding signal (PRRX1 [10]) | binding signal (VAX1 [11]) | binding signal (HOXB4 [12]) | binding signal (HOXB4 [13]) | binding signal (HOXA2 [14]) | binding signal (PAX4 [15]) | binding signal (PAX4 [16]) | binding signal (PAX4 [17]) | binding signal (PAX4 [18]) |
| --- | --- | --- | --- | --- | --- | --- | --- | --- | --- | --- | --- | --- | --- | --- | --- | --- | --- | --- | --- | --- |
| CAATTAAA | 11.7 upbm affinity estimate (log intensity, higher = more binding, comparable within an allelic series) | 14 upbm affinity estimate (log intensity, higher = more binding, comparable within an allelic series) | 11.2 upbm affinity estimate (log intensity, higher = more binding, comparable within an allelic series) | 11.4 upbm affinity estimate (log intensity, higher = more binding, comparable within an allelic series) | 10 upbm affinity estimate (log intensity, higher = more binding, comparable within an allelic series) | 12.6 upbm affinity estimate (log intensity, higher = more binding, comparable within an allelic series) | 12.1 upbm affinity estimate (log intensity, higher = more binding, comparable within an allelic series) | 14 upbm affinity estimate (log intensity, higher = more binding, comparable within an allelic series) | 13.7 upbm affinity estimate (log intensity, higher = more binding, comparable within an allelic series) | 12.7 upbm affinity estimate (log intensity, higher = more binding, comparable within an allelic series) | 11.3 upbm affinity estimate (log intensity, higher = more binding, comparable within an allelic series) | 13.3 upbm affinity estimate (log intensity, higher = more binding, comparable within an allelic series) | 12.8 upbm affinity estimate (log intensity, higher = more binding, comparable within an allelic series) |  |  |  |  |  |  |  |
| GGCAATTA | 11.9 upbm affinity estimate (log intensity, higher = more binding, comparable within an allelic series) | 13.6 upbm affinity estimate (log intensity, higher = more binding, comparable within an allelic series) |  | 11.8 upbm affinity estimate (log intensity, higher = more binding, comparable within an allelic series) | 9.93 upbm affinity estimate (log intensity, higher = more binding, comparable within an allelic series) | 13 upbm affinity estimate (log intensity, higher = more binding, comparable within an allelic series) | 12.1 upbm affinity estimate (log intensity, higher = more binding, comparable within an allelic series) | 13.9 upbm affinity estimate (log intensity, higher = more binding, comparable within an allelic series) | 13.6 upbm affinity estimate (log intensity, higher = more binding, comparable within an allelic series) | 13 upbm affinity estimate (log intensity, higher = more binding, comparable within an allelic series) | 11.4 upbm affinity estimate (log intensity, higher = more binding, comparable within an allelic series) |  | 12.8 upbm affinity estimate (log intensity, higher = more binding, comparable within an allelic series) | 13.1 upbm affinity estimate (log intensity, higher = more binding, comparable within an allelic series) | 13.6 upbm affinity estimate (log intensity, higher = more binding, comparable within an allelic series) | 13.3 upbm affinity estimate (log intensity, higher = more binding, comparable within an allelic series) |  |  |  |  |
| CAATTAAG | 12 upbm affinity estimate (log intensity, higher = more binding, comparable within an allelic series) | 13.9 upbm affinity estimate (log intensity, higher = more binding, comparable within an allelic series) | 11.3 upbm affinity estimate (log intensity, higher = more binding, comparable within an allelic series) | 11.6 upbm affinity estimate (log intensity, higher = more binding, comparable within an allelic series) | 9.95 upbm affinity estimate (log intensity, higher = more binding, comparable within an allelic series) | 12.9 upbm affinity estimate (log intensity, higher = more binding, comparable within an allelic series) | 12.1 upbm affinity estimate (log intensity, higher = more binding, comparable within an allelic series) | 13.9 upbm affinity estimate (log intensity, higher = more binding, comparable within an allelic series) | 13.4 upbm affinity estimate (log intensity, higher = more binding, comparable within an allelic series) | 12.8 upbm affinity estimate (log intensity, higher = more binding, comparable within an allelic series) | 11.7 upbm affinity estimate (log intensity, higher = more binding, comparable within an allelic series) | 13.3 upbm affinity estimate (log intensity, higher = more binding, comparable within an allelic series) | 12.5 upbm affinity estimate (log intensity, higher = more binding, comparable within an allelic series) | 13 upbm affinity estimate (log intensity, higher = more binding, comparable within an allelic series) | 13.7 upbm affinity estimate (log intensity, higher = more binding, comparable within an allelic series) | 13 upbm affinity estimate (log intensity, higher = more binding, comparable within an allelic series) | 11.9 upbm affinity estimate (log intensity, higher = more binding, comparable within an allelic series) |  |  |  |
| CTAATTAC | 12.7 upbm affinity estimate (log intensity, higher = more binding, comparable within an allelic series) | 14.4 upbm affinity estimate (log intensity, higher = more binding, comparable within an allelic series) | 11.5 upbm affinity estimate (log intensity, higher = more binding, comparable within an allelic series) | 12.7 upbm affinity estimate (log intensity, higher = more binding, comparable within an allelic series) | 10 upbm affinity estimate (log intensity, higher = more binding, comparable within an allelic series) | 14.2 upbm affinity estimate (log intensity, higher = more binding, comparable within an allelic series) | 12.7 upbm affinity estimate (log intensity, higher = more binding, comparable within an allelic series) | 14.1 upbm affinity estimate (log intensity, higher = more binding, comparable within an allelic series) | 13.8 upbm affinity estimate (log intensity, higher = more binding, comparable within an allelic series) | 14 upbm affinity estimate (log intensity, higher = more binding, comparable within an allelic series) | 12.5 upbm affinity estimate (log intensity, higher = more binding, comparable within an allelic series) | 13.6 upbm affinity estimate (log intensity, higher = more binding, comparable within an allelic series) | 14.1 upbm affinity estimate (log intensity, higher = more binding, comparable within an allelic series) | 13.6 upbm affinity estimate (log intensity, higher = more binding, comparable within an allelic series) | 14.4 upbm affinity estimate (log intensity, higher = more binding, comparable within an allelic series) | 14 upbm affinity estimate (log intensity, higher = more binding, comparable within an allelic series) | 12.3 upbm affinity estimate (log intensity, higher = more binding, comparable within an allelic series) | 12 upbm affinity estimate (log intensity, higher = more binding, comparable within an allelic series) | 10.6 upbm affinity estimate (log intensity, higher = more binding, comparable within an allelic series) | 11.1 upbm affinity estimate (log intensity, higher = more binding, comparable within an allelic series) |
| ATAATTAG | 12.4 upbm affinity estimate (log intensity, higher = more binding, comparable within an allelic series) | 14.4 upbm affinity estimate (log intensity, higher = more binding, comparable within an allelic series) | 11.9 upbm affinity estimate (log intensity, higher = more binding, comparable within an allelic series) | 12.3 upbm affinity estimate (log intensity, higher = more binding, comparable within an allelic series) | 10.1 upbm affinity estimate (log intensity, higher = more binding, comparable within an allelic series) | 13.9 upbm affinity estimate (log intensity, higher = more binding, comparable within an allelic series) | 12.7 upbm affinity estimate (log intensity, higher = more binding, comparable within an allelic series) | 14.1 upbm affinity estimate (log intensity, higher = more binding, comparable within an allelic series) | 13.7 upbm affinity estimate (log intensity, higher = more binding, comparable within an allelic series) | 13.9 upbm affinity estimate (log intensity, higher = more binding, comparable within an allelic series) | 12.3 upbm affinity estimate (log intensity, higher = more binding, comparable within an allelic series) | 13.7 upbm affinity estimate (log intensity, higher = more binding, comparable within an allelic series) | 13.9 upbm affinity estimate (log intensity, higher = more binding, comparable within an allelic series) | 13.6 upbm affinity estimate (log intensity, higher = more binding, comparable within an allelic series) | 14.3 upbm affinity estimate (log intensity, higher = more binding, comparable within an allelic series) | 13.8 upbm affinity estimate (log intensity, higher = more binding, comparable within an allelic series) | 12.6 upbm affinity estimate (log intensity, higher = more binding, comparable within an allelic series) | 12 upbm affinity estimate (log intensity, higher = more binding, comparable within an allelic series) | 10.8 upbm affinity estimate (log intensity, higher = more binding, comparable within an allelic series) | 11.3 upbm affinity estimate (log intensity, higher = more binding, comparable within an allelic series) |
